Data published in PubChem BioAssay (EPA / NIEHS).
Active and inactive are the calls of the source. Rule for the calls: active = hit-call score of the fitted dose curve at least 0.9, where 1 is the maximum; inactive = score below 0.9.

Assays:
Conditions in all cases: mRNA level, 48 h; actives raise or lower the signal
CYP3A5 (gene 1577) = assay: LTEA_HepaRG_CYP3A5: Life Technologies and Expression Analysis (LTEA) Assay for CYP3A5 using HepaRG (AID 2283493)
How it was run: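 Readout was CYP3A5 mRNA by qRT-PCR. HepaRG cultures were exposed for 48 h in serum-free induction medium to chemicals at up to 100 uM, and responses were fitted in both directions relative to DMSO vehicle.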

[1] = read-out: Fatty Acid-Binding Protein 1 (FABP1), FABP1 (gene 2168); assay: LTEA_HepaRG_FABP1: Life Technologies and Expression Analysis (LTEA) Assay for Fatty Acid-Binding Protein 1 (FABP1) using HepaRG (AID 2283494)
How it was run: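 FABP1 expression by TaqMan qRT-PCR, normalised to three housekeeping genes, in HepaRG cells after 48 h chemical treatment. Eight-point half-log series topping at 100 uM in 0.5% DMSO, duplicates; gain or loss fitted relative to vehicle.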

[2] = read-out: Glutathione S-Transferase (GSTA2), GSTA2 (gene 2939); assay: LTEA_HepaRG_GSTA2: Life Technologies and Expression Analysis (LTEA) Assay for Glutathione S-Transferase (GSTA2) using HepaRG (AID 2283497)
How it was run: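 GSTA2 transcript levels came from Fluidigm TaqMan qRT-PCR normalized to three housekeeping genes, fitted in both directions against DMSO. HepaRG cultures received chemicals for 48 h in serum-free induction medium (0.5% DMSO), 8 half-log concentrations up to 100 uM, duplicate.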

[3] = read-out: Glutamate-cysteine ligase catalytic (GCLC), GCLC (gene 2729); assay: LTEA_HepaRG_GCLC: Life Technologies and Expression Analysis (LTEA) Assay for Glutamate-cysteine ligase catalytic (GCLC) using HepaRG (AID 2283498)
How it was run: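 Expression by TaqMan qRT-PCR, normalized to three housekeeping genes (ACTB, GAPDH, POLR2A), with up- or down-regulation fitted against DMSO. HepaRG cells dosed in duplicate for 48 h with 8 half-log concentrations up to 100 uM, vehicle 0.5% DMSO.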

[4] = read-out: growth arrest and DNA damage 45 (GADD45G), GADD45G (gene 10912); assay: LTEA_HepaRG_GADD45G: Life Technologies and Expression Analysis (LTEA) Assay for growth arrest and DNA damage 45 (GADD45G) using HepaRG (AID 2283499)
How it was run: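 Differentiated human HepaRG cells, 48 h post-plating, exposed 48 h in serum-free induction medium to 8 half-log concentrations (top 100 uM, 0.5% DMSO) in duplicate. GADD45G mRNA measured by Fluidigm TaqMan qRT-PCR, normalized to ACTB, GAPDH, POLR2A; bidirectional fit versus DMSO.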

[5] = read-out: Glutamate-cysteine ligase regulatory (GCLM), GCLM (gene 2730); assay: LTEA_HepaRG_GCLM: Life Technologies and Expression Analysis (LTEA) Assay for Glutamate-cysteine ligase regulatory (GCLM) using HepaRG (AID 2283500)
How it was run: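 In this multiplexed HepaRG gene-expression assay, GCLM mRNA change after 48 h treatment (8 concentrations, max 100 uM) was scored against DMSO by bidirectional curve fitting.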

[6] = read-out: Glutathione S-transferase M3 (GSTM3), GSTM3 (gene 2947); assay: LTEA_HepaRG_GSTM3: Life Technologies and Expression Analysis (LTEA) Assay for Glutathione S-transferase M3 (GSTM3) using HepaRG (AID 2283501)
How it was run: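 Differentiated human HepaRG cells were exposed in duplicate for 48 h in serum-free induction medium, 8 points from 100 uM top in half-log steps, 0.5% DMSO. GSTM3 mRNA was measured by TaqMan qRT-PCR, normalized to ACTB, GAPDH and POLR2A; bidirectional fit versus DMSO.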

[7] = read-out: Heat shock 70 kDa protein 1 (HSPA1A), gene 3303; assay: LTEA_HepaRG_HSPA1A: Life Technologies and Expression Analysis (LTEA) Assay for Heat shock 70 kDa protein 1 (HSPA1A) using HepaRG (AID 2283502)
How it was run: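 An oxidative-stress marker readout: HepaRG cells treated 48 h in duplicate with an eight-point series (highest 100 uM) had HSPA1A mRNA quantified by TaqMan qRT-PCR. Activity was fitted in both directions using 0.5% DMSO as baseline.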

[8] = read-out: Hypoxia-inducible factor 1-alpha (Homo sapiens) (UniProt Q16665); assay: LTEA_HepaRG_HIF1A: Life Technologies and Expression Analysis (LTEA) Assay for Hypoxia-inducible factor 1 (HIF1A) Trancription factor using HepaRG (AID 2283503)
How it was run: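 Gain- or loss-of-signal HIF1A mRNA changes are fitted against a DMSO baseline. HepaRG cultures receive eight concentrations, highest 100 uM, for 48 h in serum-free induction medium with 0.5% DMSO.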

[9] = read-out: 3-Hydroxy-3-Methylglutaryl-CoA Synthase 2 (HMGCS2), HMGCS2 (gene 3158); assay: LTEA_HepaRG_HMGCS2: Life Technologies and Expression Analysis (LTEA) Assay for 3-Hydroxy-3-Methylglutaryl-CoA Synthase 2 (HMGCS2) using HepaRG (AID 2283504)
How it was run: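 Human HepaRG cells in serum-free induction medium were exposed in duplicate for 48 h to 8-point half-log series from 100 uM top in 0.5% DMSO. HMGCS2 mRNA measured by TaqMan qRT-PCR, normalised to ACTB, GAPDH, POLR2A; bidirectional fit versus DMSO.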

HGF (gene 3082) = assay: LTEA_HepaRG_HGF: Life Technologies and Expression Analysis (LTEA) Assay for Hepatocyte Growth Facto (HGF) using HepaRG (AID 2283505)
How it was run: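 Differentiated HepaRG cells in serum-free induction medium exposed 48 h in duplicate, 8 half-log concentrations from 100 uM in 0.5% DMSO. HGF mRNA by qRT-PCR, normalised to ACTB, GAPDH, POLR2A; bidirectional fitting.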

[10] = read-out: Insulin Like Growth Factor 1 (IGF1), IGF1 (gene 3479); assay: LTEA_HepaRG_IGF1: Life Technologies and Expression Analysis (LTEA) Assay for Insulin Like Growth Factor 1 (IGF1) using HepaRG (AID 2283506)
How it was run: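 Endpoint: IGF1 mRNA change by qRT-PCR, housekeeping-normalized, fitted bidirectionally relative to 0.5% DMSO vehicle. Human HepaRG cells were treated 48 h in serum-free induction medium, eight half-log concentrations topping at 100 uM.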

[11] = read-out: Intercellular Adhesion Molecule 1 (ICAM1), ICAM1 (gene 3383); assay: LTEA_HepaRG_ICAM1: Life Technologies and Expression Analysis (LTEA) Assay for Intercellular Adhesion Molecule 1 (ICAM1) using HepaRG (AID 2283507)
How it was run: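 Differentiated human HepaRG cells in serum-free induction medium exposed 48 h in duplicate to 8 half-log concentrations (top 100 uM, 0.5% DMSO). ICAM1 mRNA quantified by TaqMan qRT-PCR, normalized to ACTB, GAPDH and POLR2A; bidirectional fitting versus DMSO.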

[12] = read-out: Insulin-like growth factor-binding protein 1 (IGFBP1), IGFBP1 (gene 3484); assay: LTEA_HepaRG_IGFBP1: Life Technologies and Expression Analysis (LTEA) Assay for Insulin-like growth factor-binding protein 1 (IGFBP1) using HepaRG (AID 2283508)
How it was run: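 HepaRG cells, plated 48 h then switched to serum-free induction medium, exposed in duplicate for 48 h to 8-point half-log series from 100 uM in 0.5% DMSO. mRNA measured by qRT-PCR, normalized to ACTB/GAPDH/POLR2A; bidirectional fit versus DMSO.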

[13] = read-out: Interleukin 6 (IL6), IL6 (gene 3569); assay: LTEA_HepaRG_IL6: Life Technologies and Expression Analysis (LTEA) Assay for Interleukin 6 (IL6) using HepaRG (AID 2283509)
How it was run: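 Transcript levels, normalized to three housekeeping genes, were quantified by qRT-PCR after 48 h chemical treatment of HepaRG cells. Eight-point half-log series from 100 uM in 0.5% DMSO, duplicates. Fitted both directions against DMSO baseline.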

[14] = read-out: Interleukin 6 Receptor (IL6R), IL6R (gene 3570); assay: LTEA_HepaRG_IL6R: Life Technologies and Expression Analysis (LTEA) Assay for Interleukin 6 Receptor (IL6R) using HepaRG (AID 2283510)
How it was run: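 In this HepaRG screen, test chemicals act on cells for 48 h at up to 100 uM (eight half-log points, duplicate wells). IL6R expression is quantified by qRT-PCR after normalization to ACTB, GAPDH and POLR2A, with DMSO as baseline.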

[15] = read-out: Potassium channel subfamily K member 1 (KCNK1), KCNK1 (gene 3775); assay: LTEA_HepaRG_KCNK1: Life Technologies and Expression Analysis (LTEA) Assay for Potassium channel subfamily K member 1 (KCNK1) using HepaRG (AID 2283511)
How it was run: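 KCNK1 transcript measured by TaqMan qRT-PCR against three housekeeping genes, after HepaRG cells were treated 48 h with eight half-log concentrations (top 100 uM, 0.5% DMSO). Curves fitted bidirectionally relative to vehicle.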

[16] = read-out: Keratin 19 (KRT19), KRT19 (gene 3880); assay: LTEA_HepaRG_KRT19: Life Technologies and Expression Analysis (LTEA) Assay for Keratin 19 (KRT19) using HepaRG (AID 2283512)
How it was run: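 Differentiated HepaRG cells in serum-free induction medium, exposed 48 h in duplicate to 8 half-log concentrations up to 100 uM in 0.5% DMSO. KRT19 mRNA by qRT-PCR, normalized to ACTB, GAPDH, POLR2A; bidirectional fit vs DMSO.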

Measured: outcome

Chain of Hypoxia-inducible factor 1-alpha (Homo sapiens) (Q16665 whole entry, looked up): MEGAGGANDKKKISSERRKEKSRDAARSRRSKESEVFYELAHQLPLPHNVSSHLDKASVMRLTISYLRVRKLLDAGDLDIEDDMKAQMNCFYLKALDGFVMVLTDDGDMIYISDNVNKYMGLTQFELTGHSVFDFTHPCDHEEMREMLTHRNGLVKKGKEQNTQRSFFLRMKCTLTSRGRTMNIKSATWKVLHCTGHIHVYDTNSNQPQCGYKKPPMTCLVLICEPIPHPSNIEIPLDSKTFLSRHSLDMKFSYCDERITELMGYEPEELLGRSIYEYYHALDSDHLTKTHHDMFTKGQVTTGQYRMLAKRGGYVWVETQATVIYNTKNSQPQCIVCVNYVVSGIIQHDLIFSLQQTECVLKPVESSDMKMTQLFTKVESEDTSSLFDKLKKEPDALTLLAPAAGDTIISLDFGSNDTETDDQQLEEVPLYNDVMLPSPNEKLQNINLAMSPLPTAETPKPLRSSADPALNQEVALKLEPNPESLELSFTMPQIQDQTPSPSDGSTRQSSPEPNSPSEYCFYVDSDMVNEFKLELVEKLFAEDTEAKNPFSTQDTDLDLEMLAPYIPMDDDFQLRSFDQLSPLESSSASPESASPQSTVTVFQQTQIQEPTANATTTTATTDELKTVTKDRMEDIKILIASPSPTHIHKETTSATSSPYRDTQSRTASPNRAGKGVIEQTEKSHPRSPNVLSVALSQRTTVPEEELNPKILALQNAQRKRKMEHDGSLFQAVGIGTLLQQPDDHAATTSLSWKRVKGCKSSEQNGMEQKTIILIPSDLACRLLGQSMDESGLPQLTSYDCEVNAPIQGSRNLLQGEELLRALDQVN

c1cc[n+]2c(c1)-c1cccc[n+]1CC2
inactive: all assays above
